These results are taken from ChEMBL document CHEMBL3988442, “University of Dundee, Small-Polar-MMV Screening Library” (2021).

For some of these results: Potency and affinity values are given separately.

Parameters in all cases: scale not given: direction of the effect not stated beside the values
The target in experiment [1] is Protein translocase subunit SecA (Escherichia coli (strain K12)) (UniProt P10408). In words: Assay to Identify E. coli SecA ATPase Inhibitors. The experiment is classed as functional. Particulars: 30 µM.
The target in experiment [2] is T1, Ubiquitin-activating enzyme e1, putative (Leishmania donovani (strain BPK282A1)) (UniProt E9BSI1).
T1 sequence (whole entry): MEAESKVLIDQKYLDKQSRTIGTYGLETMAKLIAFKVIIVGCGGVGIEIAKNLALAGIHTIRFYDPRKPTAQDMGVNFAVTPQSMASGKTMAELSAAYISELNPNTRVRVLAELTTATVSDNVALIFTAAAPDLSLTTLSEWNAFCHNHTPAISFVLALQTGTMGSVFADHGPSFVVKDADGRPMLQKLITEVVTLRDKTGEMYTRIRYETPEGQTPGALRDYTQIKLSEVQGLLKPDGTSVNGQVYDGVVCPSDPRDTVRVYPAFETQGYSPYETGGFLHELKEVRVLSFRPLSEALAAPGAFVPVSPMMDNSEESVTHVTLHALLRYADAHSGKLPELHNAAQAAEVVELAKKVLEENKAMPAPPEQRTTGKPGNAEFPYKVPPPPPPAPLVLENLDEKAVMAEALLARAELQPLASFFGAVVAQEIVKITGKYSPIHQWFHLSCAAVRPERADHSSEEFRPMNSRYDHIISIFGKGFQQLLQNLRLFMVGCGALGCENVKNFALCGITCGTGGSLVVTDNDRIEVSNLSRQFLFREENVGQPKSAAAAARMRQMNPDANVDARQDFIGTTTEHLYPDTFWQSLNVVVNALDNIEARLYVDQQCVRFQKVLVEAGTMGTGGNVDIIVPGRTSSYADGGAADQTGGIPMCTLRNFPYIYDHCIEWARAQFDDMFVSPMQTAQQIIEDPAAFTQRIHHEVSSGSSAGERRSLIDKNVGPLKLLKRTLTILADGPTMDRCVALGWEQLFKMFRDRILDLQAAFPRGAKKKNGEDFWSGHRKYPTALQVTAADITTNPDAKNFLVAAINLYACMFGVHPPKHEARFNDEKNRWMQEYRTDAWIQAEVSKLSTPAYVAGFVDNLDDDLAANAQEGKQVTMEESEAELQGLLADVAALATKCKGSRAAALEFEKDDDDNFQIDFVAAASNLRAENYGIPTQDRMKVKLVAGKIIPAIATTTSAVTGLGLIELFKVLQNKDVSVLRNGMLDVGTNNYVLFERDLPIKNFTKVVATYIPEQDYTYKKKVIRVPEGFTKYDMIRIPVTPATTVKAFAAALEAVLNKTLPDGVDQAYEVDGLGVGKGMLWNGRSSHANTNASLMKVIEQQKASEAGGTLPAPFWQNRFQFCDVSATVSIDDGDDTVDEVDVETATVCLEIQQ
Kind of experiment: Leishmania donovani Ubiquitin Activating Enzyme (LdE1). The experiment is classed as functional. As to conditions: 30 µM.

The target in experiment [3] is AMP-activated protein kinase, AMPK (Homo sapiens) (UniProt P54646+O43741+P54619+Q9UGJ0+Q9Y478+Q13131+Q9UGI9). Kind of experiment: AMP-dependent Kinase enzyme assay. An in vitro enzyme assay that detects ADP turnover that is directly proportional to AMPK activity. This uses naive AMPK that is activated during the assay with MK-8722. The experiment is classed as functional. As to conditions: 30 µM.

The target in experiment [4] is Sialic acid-binding Ig-like lectin 9 (Homo sapiens) (UniProt Q9Y336). Kind of experiment: Hs-Siglec9 ALPHAscreen SOP 20170721. As to conditions: 10 µM. A general note: Alpha assays give light when donor and acceptor beads are brought close together.
In a further experiment the test system is Trypanosoma cruzi. Kind of experiment: Trypanosoma cruzi phosphomannomutase and mannose-1-phosphate guanylyltransferase assay. The experiment is classed as functional. Particulars: 10 µM.
In experiment [5] the target is T2, Arginase-2, mitochondrial (Homo sapiens) (UniProt P78540).
T2 sequence (whole entry): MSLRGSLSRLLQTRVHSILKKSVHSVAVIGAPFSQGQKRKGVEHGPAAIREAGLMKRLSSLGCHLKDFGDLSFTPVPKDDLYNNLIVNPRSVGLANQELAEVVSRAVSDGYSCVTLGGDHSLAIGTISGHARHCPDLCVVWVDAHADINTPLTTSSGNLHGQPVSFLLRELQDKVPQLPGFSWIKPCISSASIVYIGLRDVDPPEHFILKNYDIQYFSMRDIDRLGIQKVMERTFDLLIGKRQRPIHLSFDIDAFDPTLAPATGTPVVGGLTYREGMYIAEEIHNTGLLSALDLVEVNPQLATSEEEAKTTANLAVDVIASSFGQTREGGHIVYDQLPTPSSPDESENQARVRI
Kind of experiment: in vitro enzyme assay to detect the production of urea directly proportional to the activity of Arginase II. Also: in the data most compounds retested in dose-response had high values. In kind it is functional. Particulars: 33.3 µM.

The target of experiment [6] is T3, Proteasome subunit beta (Trypanosoma cruzi) (UniProt O96673).
T3 sequence (whole entry): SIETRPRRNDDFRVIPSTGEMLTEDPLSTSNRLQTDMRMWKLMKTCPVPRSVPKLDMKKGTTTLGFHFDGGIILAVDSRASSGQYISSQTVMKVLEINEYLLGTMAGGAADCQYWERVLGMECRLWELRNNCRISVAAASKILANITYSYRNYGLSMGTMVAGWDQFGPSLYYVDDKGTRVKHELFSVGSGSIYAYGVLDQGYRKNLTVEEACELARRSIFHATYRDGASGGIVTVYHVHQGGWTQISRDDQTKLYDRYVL
Kind of experiment: Trypanosoma cruzi proteasome chymotrypsin-like activity (TcProtChymo) assay. Also: in the data most compounds retested in dose-response had high values. In kind it is functional. As to conditions: 9.37 µM.

The species entered for another experiment is Homo sapiens. In words: To identify inhibition of the IFN signalling (Jak-Stat) pathway via expression of an eGFP reporter gene under the control of an IFN-stimulated response element (ISRE) containing MxA promoter. In kind it is functional. Particulars: 30 µM.
Experiment [7] addresses T4, Tyrosyl-tRNA synthetase, putative (Trypanosoma cruzi (strain CL Brener)) (UniProt Q4DSP6).
T4 sequence (whole entry): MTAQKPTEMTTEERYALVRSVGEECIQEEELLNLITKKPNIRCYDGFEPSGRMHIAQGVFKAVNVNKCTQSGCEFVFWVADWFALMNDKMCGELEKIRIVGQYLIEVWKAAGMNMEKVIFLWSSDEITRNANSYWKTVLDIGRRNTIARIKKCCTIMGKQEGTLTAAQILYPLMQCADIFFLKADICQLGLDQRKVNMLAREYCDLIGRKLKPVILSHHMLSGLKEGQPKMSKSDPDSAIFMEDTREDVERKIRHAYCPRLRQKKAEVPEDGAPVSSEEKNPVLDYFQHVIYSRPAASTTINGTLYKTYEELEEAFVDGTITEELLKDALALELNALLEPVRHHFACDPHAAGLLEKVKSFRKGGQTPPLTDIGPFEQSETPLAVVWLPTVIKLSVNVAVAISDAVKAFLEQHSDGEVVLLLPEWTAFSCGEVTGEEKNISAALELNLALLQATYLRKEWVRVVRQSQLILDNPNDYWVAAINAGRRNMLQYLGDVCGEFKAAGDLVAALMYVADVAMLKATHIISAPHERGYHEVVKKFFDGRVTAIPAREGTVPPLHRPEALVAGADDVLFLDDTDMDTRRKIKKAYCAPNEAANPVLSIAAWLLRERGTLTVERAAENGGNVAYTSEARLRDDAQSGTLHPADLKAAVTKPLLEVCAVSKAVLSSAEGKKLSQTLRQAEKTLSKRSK
In words: Trypanosoma cruzi tyrosyl tRNA synthetase (TcYRS) _High Tyrosine SOP. Also: in the data most compounds retested in dose-response had high values. In kind it is functional. As to conditions: 30 µM.

Experiment [8] deals with T4, Tyrosyl-tRNA synthetase, putative (Trypanosoma cruzi (strain CL Brener)). Kind of experiment: Trypanosoma cruzi tyrosyl tRNA synthetase (TcYRS) SOP. In kind it is functional. As to conditions: 30 µM.
For experiment [9], the target named is Chromo domain-containing protein 1 (Saccharomyces cerevisiae (strain ATCC 204508 / S288c) (Baker's yeast)) (UniProt P32657). Kind of experiment: ScCHD-1 Enzyme Inhibition Assay. Also: in the data most compounds retested in dose-response had high values. The experiment is classed as functional. Particulars: 30 µM.
Chain of Chromo domain-containing protein 1 (Saccharomyces cerevisiae (strain ATCC 204508 / S288c) (Baker's yeast)) (P32657 whole entry, the tested form may be a part): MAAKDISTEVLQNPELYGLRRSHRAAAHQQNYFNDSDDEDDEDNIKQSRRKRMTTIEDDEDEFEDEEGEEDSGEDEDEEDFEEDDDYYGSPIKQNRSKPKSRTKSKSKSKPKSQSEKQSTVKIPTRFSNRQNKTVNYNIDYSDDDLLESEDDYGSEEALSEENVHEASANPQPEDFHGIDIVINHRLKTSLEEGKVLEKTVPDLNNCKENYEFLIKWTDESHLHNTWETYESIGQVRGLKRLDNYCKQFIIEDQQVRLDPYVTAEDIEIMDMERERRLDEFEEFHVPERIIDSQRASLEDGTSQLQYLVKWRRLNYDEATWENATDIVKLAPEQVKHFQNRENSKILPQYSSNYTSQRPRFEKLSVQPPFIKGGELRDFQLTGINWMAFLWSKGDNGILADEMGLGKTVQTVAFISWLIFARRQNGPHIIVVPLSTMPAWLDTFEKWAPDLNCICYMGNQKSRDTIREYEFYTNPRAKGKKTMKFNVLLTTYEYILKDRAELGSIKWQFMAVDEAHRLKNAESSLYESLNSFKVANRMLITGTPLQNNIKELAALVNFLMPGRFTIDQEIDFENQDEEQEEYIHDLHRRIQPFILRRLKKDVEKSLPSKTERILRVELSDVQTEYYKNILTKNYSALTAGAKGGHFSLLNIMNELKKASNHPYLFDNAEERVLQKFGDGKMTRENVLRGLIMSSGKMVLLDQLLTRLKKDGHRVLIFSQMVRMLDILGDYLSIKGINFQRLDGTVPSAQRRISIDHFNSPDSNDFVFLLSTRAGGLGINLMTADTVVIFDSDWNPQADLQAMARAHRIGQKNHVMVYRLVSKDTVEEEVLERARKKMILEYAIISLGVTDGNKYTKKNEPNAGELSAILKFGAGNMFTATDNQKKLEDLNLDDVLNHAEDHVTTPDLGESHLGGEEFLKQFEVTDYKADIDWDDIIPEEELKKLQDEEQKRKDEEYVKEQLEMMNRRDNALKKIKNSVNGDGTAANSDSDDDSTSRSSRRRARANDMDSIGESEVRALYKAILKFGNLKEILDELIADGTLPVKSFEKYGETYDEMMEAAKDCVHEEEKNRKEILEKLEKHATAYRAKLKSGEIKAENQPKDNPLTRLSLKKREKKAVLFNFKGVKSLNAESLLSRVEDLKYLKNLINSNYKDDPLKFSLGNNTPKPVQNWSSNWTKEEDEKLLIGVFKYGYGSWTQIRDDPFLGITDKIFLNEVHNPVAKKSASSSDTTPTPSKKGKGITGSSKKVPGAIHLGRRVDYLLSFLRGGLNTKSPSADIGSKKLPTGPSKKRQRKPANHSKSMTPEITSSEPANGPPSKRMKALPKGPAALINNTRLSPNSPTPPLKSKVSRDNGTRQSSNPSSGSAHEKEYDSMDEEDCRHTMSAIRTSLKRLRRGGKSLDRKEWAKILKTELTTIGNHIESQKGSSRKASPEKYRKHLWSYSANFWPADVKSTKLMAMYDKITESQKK

Chain of Protein translocase subunit SecA (Escherichia coli (strain K12)) (P10408 whole entry): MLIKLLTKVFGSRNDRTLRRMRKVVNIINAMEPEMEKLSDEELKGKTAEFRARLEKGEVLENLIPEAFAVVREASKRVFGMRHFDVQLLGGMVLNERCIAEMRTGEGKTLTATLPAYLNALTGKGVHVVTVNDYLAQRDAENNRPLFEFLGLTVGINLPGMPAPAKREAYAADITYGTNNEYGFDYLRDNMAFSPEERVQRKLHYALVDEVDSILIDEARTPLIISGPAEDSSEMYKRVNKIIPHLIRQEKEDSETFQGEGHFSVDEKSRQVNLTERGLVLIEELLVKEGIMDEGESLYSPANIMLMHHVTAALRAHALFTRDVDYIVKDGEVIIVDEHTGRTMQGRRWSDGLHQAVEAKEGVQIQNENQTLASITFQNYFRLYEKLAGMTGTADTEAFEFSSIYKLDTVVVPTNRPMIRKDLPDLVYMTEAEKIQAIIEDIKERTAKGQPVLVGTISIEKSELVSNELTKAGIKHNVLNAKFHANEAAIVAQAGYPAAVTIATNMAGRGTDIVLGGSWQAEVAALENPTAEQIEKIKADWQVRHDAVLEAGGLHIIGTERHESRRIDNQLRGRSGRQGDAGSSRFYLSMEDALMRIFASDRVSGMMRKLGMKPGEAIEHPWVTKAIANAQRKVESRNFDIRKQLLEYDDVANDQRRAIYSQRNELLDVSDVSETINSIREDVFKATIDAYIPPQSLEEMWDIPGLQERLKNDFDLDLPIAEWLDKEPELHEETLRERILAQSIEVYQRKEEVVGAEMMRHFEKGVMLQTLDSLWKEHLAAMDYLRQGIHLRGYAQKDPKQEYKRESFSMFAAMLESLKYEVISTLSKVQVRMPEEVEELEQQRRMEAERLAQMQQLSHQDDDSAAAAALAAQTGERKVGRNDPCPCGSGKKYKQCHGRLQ
Chain of Sialic acid-binding Ig-like lectin 9 (Homo sapiens) (Q9Y336 whole entry): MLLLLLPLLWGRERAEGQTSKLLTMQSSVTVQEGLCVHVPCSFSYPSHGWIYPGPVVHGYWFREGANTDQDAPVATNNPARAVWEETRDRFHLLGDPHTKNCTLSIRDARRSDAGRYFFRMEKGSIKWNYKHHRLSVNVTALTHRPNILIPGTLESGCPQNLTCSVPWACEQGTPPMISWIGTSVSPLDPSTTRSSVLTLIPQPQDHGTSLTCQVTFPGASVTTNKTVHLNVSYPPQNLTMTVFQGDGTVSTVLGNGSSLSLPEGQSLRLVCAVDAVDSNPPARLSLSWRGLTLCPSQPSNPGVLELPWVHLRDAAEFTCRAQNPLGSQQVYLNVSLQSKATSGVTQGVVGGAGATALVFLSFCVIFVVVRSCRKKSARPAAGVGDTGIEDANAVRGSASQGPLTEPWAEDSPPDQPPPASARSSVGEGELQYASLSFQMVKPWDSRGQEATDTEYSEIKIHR

In the case of `Cn1cnnc1S(=O)(=O)C1CCN(S(=O)(=O)c2ccc(F)c(Cl)c2)CC1`, the Percent Effect was -0.452% in experiment [1]; -5.48% in experiment [2]; 9.53% in [3]; -2.11% in experiment [4]; -1.37% in the experiment on Trypanosoma cruzi; 1.36% in experiment [5]. The Percent Effect in experiment [6] is 7.1%; in the experiment listed under Homo sapiens, 8.21%; in [7], -1.07%; in [8] it was 0%; in experiment [9], -1.74%.
As to `Cc1nnc(CN2CCN(CCOc3ccccc3C#N)CC2)n1C`, the Percent Effect in [1] is -5%; in experiment [2], 13.2%; in experiment [3] it was -7.44%; in experiment [4], 8.94%; in the experiment on Trypanosoma cruzi, 5.7%; in experiment [5] it was 1.44%. In addition, the Percent Effect in [6] was 7.87%; in the experiment filed under Homo sapiens, 5.78%; in experiment [7] it was 3.45%; in [8], 16.1%; in [9] it was -3.26%.
Turning to `Cc1cccc(-n2c(C)cc(C(=O)N3CCn4c(C)nnc4C3)c2C)c1`, the Percent Effect in experiment [1] was -3.26%; in [2] it was 10.5%; in experiment [3] it was -12.3%; in [4], 9.36%; in the experiment with Trypanosoma cruzi it was 2.15%; in [5], -3.6%. For the same compound, the Percent Effect in experiment [6] was 7.19%; in the experiment filed under Homo sapiens, 3.33%; in experiment [7], 11.3%; in [8], 16.1%; in experiment [9], -0.518%.
For the compound `CCc1nc(C)c(C(=O)N2C[C@H]3CC[C@@H]2CN(S(=O)(=O)N(C)C)C3)s1`, the Percent Effect in experiment [1] is -5.92%; in experiment [2] it was 2.67%; in [3] it was -0.605%; in [4], -2.09%; in the experiment on Trypanosoma cruzi, -8.28%; in [5], -2.08%. Moreover, the Percent Effect in experiment [6] was 15.9%; in the experiment filed under Homo sapiens, 21.2%; in experiment [7], -0.546%; in [8], 3.7%; in experiment [9] it was -4.98%.
On to `COc1ncc(-c2nccn2CCN(C)C)cn1`, for which the Percent Effect in experiment [1] was -3.87%; in experiment [2], -2.7%; in experiment [3], -2.61%; in experiment [4] it was 1.15%; in the experiment on Trypanosoma cruzi, -0.965%; in [5], -3.81%. Also, the Percent Effect is 20.9% in experiment [6]; 2.02% in the experiment listed under Homo sapiens; -2.65% in experiment [7]; 2.44% in [8]; -3.6% in [9].
On to `Cc1ccc(CN2CCC3(CC2)OC(C(=O)N(C)C)c2ccccc23)o1` (stereo unspecified), for which the Percent Effect was -0.000759% in experiment [1]; 4% in experiment [2]; -1.87% in experiment [3]; -0.475% in [4]; -10.2% in the experiment with Trypanosoma cruzi; -8.63% in [5]. For the same compound, the Percent Effect in experiment [6] is 14.6%; in the experiment listed under Homo sapiens, 2.54%; in experiment [7] it was 4.23%; in experiment [8], 0%; in experiment [9], -8.66%.
Regarding `CSCc1nc(C(C)(C)NC(=O)OC(C)(C)C)no1`, the Percent Effect in experiment [1] was -2.5%; in experiment [2], 2.67%; in [3], -2.2%; in [4] it was 1.89%; in the experiment with Trypanosoma cruzi it was 7.3%; in experiment [5], -2.08%. The Percent Effect was 9.07% in experiment [6]; -12.6% in the experiment filed under Homo sapiens; -0.546% in experiment [7]; 1.24% in experiment [8]; 107% in experiment [9].
Turning to `c1cn(Cc2nnc(C3CCN(C4CCOCC4)CC3)n2C2CC2)cn1`, the Percent Effect was -3.73% in experiment [1]; 2.67% in experiment [2]; -3.77% in experiment [3]; -0.983% in experiment [4]; -3.21% in the experiment with Trypanosoma cruzi; 0% in experiment [5]. In addition, the Percent Effect in experiment [6] is 26.7%; in the experiment listed under Homo sapiens, 21.6%; in experiment [7], 2.73%; in [8], 3.7%; in experiment [9], -5.45%.
As for `Cc1nnc(N2C[C@@H](OCCCn3cccn3)[C@H]3OCCC[C@H]32)s1`, the Percent Effect in experiment [1] was -0.829%; in experiment [2], 5.48%; in [3] it was -5.05%; in [4], 10.8%; in the experiment on Trypanosoma cruzi, 1.79%; in [5], -5.19%. The Percent Effect in experiment [6] is 24.9%; in the experiment listed under Homo sapiens, -5.83%; in [7], 7.29%; in [8], 16.1%; in experiment [9] it was -7.05%.
Regarding `Cc1cc(C(=O)N2CCc3nnc(N(C)C)cc3C2)c(C)n1C1CC1`, the Percent Effect was -2.94% in experiment [1]; 3.8% in experiment [2]; -0.0334% in experiment [3]; 0.611% in [4]; -0.513% with Trypanosoma cruzi; 4.52% in experiment [5]. In addition, the Percent Effect in [6] was 16.1%; in the experiment listed under Homo sapiens, 14%; in [7] it was 8.33%; in experiment [8] it was 10.1%; in experiment [9], -3.64%.
With `Cc1cnn(CCNCc2csc(-c3ccc(F)cc3)n2)c1`, the Percent Effect was -3.56% in [1]; -15.8% in experiment [2]; 4.58% in experiment [3]; 5.27% in experiment [4]; 3.19% in the experiment with Trypanosoma cruzi; 0.383% in experiment [5]. Also, the Percent Effect in experiment [6] stood at 1%; in the experiment listed under Homo sapiens, 1.14%; in [7], 1.47%; in experiment [8], 0%; in experiment [9], 5.05%.
